Measurements reported in the supplement of paper PMC6518042.

What follows are molecules tested on Pectobacterium parmentieri SCC3193 (assay: DuctApe activity index (growth/respiration on compound as sole nutrient source, blank-subtracted) (activity index (0-3)); higher = stronger utilization of the compound, active = 3 or more). Conditions: nutrient role (plate category): carbon.
Method: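 Biolog Phenotype Microarray plates PM1, PM2A (carbon), PM3 (nitrogen) and PM4 (phosphorus/sulfur) inoculated with P. parmentieri SCC3193 in M9-C minimal salts medium with Biolog dye A, and read in the OmniLog for 46 h. Each well was tested in triplicate and the experiment was run twice. DuctApe computed a blank-subtracted activity index (AV, 0-3) from the mean curves; growth is positive at AV >= 3 and negative at AV <= 2.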

| SMILES | DuctApe activity index |
| --- | --- |
| N[C@@H](Cc1c[nH]cn1)C(=O)O [L-Histidine] | 0 (inactive) |
| N[C@@H](CCO)C(=O)O [L-Homoserine] | 0 (inactive) |
| CCCC(=O)C(=O)O [a-Keto-Valeric acid] | 0 (inactive) |
| Nc1ncnc2c1ncn2[C@@H]1O[C@H](CO)[C@@H](O)[C@H]1O [Adenosine] | 1 (inactive) |
| OC[C@H]1O[C@@](CO)(O[C@H]2O[C@H](CO)[C@@H](O)[C@H](O)[C@H]2O)[C@@H](O[C@H]2O[C@H](CO)[C@@H](O)[C@H](O)[C@H]2O)[C@@H]1O [D-Melezitose] | 0 (inactive) |
| OC[C@H]1O[C@H](O[C@H]2[C@H](O)[C@@H](O)[C@@H](O[C@H]3[C@H](O)[C@@H](O)[C@@H](O)O[C@@H]3CO)O[C@@H]2CO)[C@H](O)[C@@H](O)[C@@H]1O [Maltotriose] | 3 (active) |
| O=C(O)[C@H]1OC(O)[C@H](O)[C@@H](O)[C@@H]1O (stereo partly drawn) [D-Glucuronic acid] | 0 (inactive) |
| N[C@@H](CO)C(=O)O [L-Serine] | 3 (active) |
| O=c1ccn([C@@H]2O[C@H](CO)[C@@H](O)[C@H]2O)c(=O)[nH]1 [Uridine] | 1 (inactive) |
| C[C@H](N)C(=O)NCC(=O)O | 0 (inactive) |
| NCCCC(=O)O [g-Amino-N-Butyric acid] | 0 (inactive) |
| NC(=O)CC[C@H](N)C(=O)O [L-Glutamine] | 0 (inactive) |
| C[C@@H](N)C(=O)O [D-Alanine] | 0 (inactive) |
| O=P(O)(O)O[C@H]1O[C@H](CO)[C@@H](O)[C@H](O)[C@H]1O [D-Glucose-1-Phosphate] | 0 (inactive) |
